T1: UNK ZnF1-3 (human, UniProt Q9C0B0 31-174)
T1 sequence: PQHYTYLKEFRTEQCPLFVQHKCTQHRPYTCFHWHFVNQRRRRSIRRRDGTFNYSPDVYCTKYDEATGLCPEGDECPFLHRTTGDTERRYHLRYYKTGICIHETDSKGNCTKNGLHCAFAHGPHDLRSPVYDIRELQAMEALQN

B1: 107960272_107965159_2041_CDS_ENSG00000166266_ENST00000393094|human|control|control (ssRNA)
RNA: GGGAGUUCUACAGUCCGACGAUCUCUAGCAAGCUUGUUUACAUAAUCCGCUGGCAUACCAACUUCUCUUAGCCACUCUACCAUGUUUUCUUCAAUUUCACUAUCGGCAGAGAUGUCUAAUAUAAGACGUCGUGUCAAAUGAGCCAACAGAGGAUUGAGCAUCA
B2: chr1:95363480:95363481:-_ENSG00000117519_ENST00000538964|hu_mus|FALSE|FALSE (ssRNA)
RNA: GGGAGUUCUACAGUCCGACGAUCCGUGCCCUGGCUUCCGUUGUGAAUGACAGGUUCUGUGGGUGCGGCACAGUACUUGGGGUCAUAUACUUGCCGCCCAAGCCCAUACACGCUCAUUCCUUUCUGGGAAGCAACUUUGUUGGUCAACAGAGGAUUGAGCAUCA
B3: chr12:48362563:48362564:+_ENSG00000134291_ENST00000256686|hu_hu|hu_hu_hu_mus_False|58_98 (ssRNA)
RNA: GGGAGUUCUACAGUCCGACGAUCUCCGUCAAGCCCUUCAAGCCCCACUUGCGGGGGAAACUGUAAUCACUUUGUAUUUCUAAAAAAAAGAAACGCCAAAAACUUUCCAAAAAGCGGGGGUGGGGUGAGGCGGGAGGGGGAGGUCAACAGAGGAUUGAGCAUCA
B4: chr1:186721242:186721243:-_ENSMUSG00000026620_ENSMUST00000027929|mus_mus|FALSE|FALSE (ssRNA)
RNA: GGGAGUUCUACAGUCCGACGAUCAUAAUGAGUAUUAAAAAGAUGUGCCUUUUCUAGUGGCUUUACGUCGCAUACGUCACUAAUUAUGAAAGAAGGCAAAUGACCAGUUACAAAGCUCCACAUGACUGGAAUAAUGAUGUGGAACAACAGAGGAUUGAGCAUCA
B5: chr5:136386016:136386017:-_ENSMUSG00000051391_ENSMUST00000055808|mus_mus|motif|central (ssRNA)
RNA: GGGAGUUCUACAGUCCGACGAUCGGGGGUAUUUAACGGUUUCUGUUUUUGUGAUGGGCUGACCUUAAGGGUAAAGAAGAACGGAAAAAAAAAGUAUCCCCCGCAGCCCCCUCCCAAACACCCAUCAACCAAAACGGAACAGGGCAACAGAGGAUUGAGCAUCA
B6: chr16:94690093:94690094:+_ENSMUSG00000040785_ENSMUST00000117648|mus_hu|mus_mus_mus_hu_True|8_88 (ssRNA)
RNA: GGGAGUUCUACAGUCCGACGAUCGGGCUGGGAUGACGGACACACAGAUCUUCCCAGAGGGGGAAAAAGUCUUAGUCGAUACUAAUUAAAAAGUGUUAAUGAUUUUUGAAAAUCAGAUUACAUCUAUUUGAAUCAUAAAGCAAACAACAGAGGAUUGAGCAUCA
B7: 60821080_60823165_1073_3pUTR_ENSMUSG00000021559_ENSMUST00000077453|mouse|control|control (ssRNA)
RNA: GGGAGUUCUACAGUCCGACGAUCUUCGACUAAGUGCUUGUUGGGUGUCUUUAGGCUUGAUCCAGGGGUGCUGCAAACUGUCCUGGAUUGUCAUCCUCUUCUUUGGAUCCUUGACCAGCAGUCUUCUGAUGAAAUCUUUGGCAACAACAGAGGAUUGAGCAUCA
B8: chr8:59070621:59070622:+_ENSMUSG00000038206_ENSMUST00000040218|mus_mus|FALSE|FALSE (ssRNA)
RNA: GGGAGUUCUACAGUCCGACGAUCAAACAUGAUGAGCAAAUUAAGAAAAGUUCUGUAAAAUUAGUUAGUUCUGAGAUUUCUAAACUAGAAAACAGUGAAACAAAAAAGGGGGGGUGCAGUCAAGCUGGAUUUUACACACAGGCUCAACAGAGGAUUGAGCAUCA
B9: chr8:59070621:59070622:+_ENSMUSG00000038206_ENSMUST00000040218|mus_mus|motif|central (ssRNA)
RNA: B8 RNA with U80G, A81G, U85G, A86G
B10: chr1:169302553:169302554:-_ENSMUSG00000026688_ENSMUST00000028005|mus_mus|FALSE|FALSE (ssRNA)
RNA: GGGAGUUCUACAGUCCGACGAUCAUGCAGGCAGGAGCUUUAGGUAUGAGGCUGAUGCCAGAUAAGUUUUUAUUAUAUUAAAAAAAAAAAAAAAACCAGUGCAACUGGAAAUCAGGGUGAGUCGCUGGAGGUGAGUGAGAGUCGCAACAGAGGAUUGAGCAUCA
B11: 219445452_219447802_500_3pUTR_ENSG00000144580_ENST00000542068|human|control|control (ssRNA)
RNA: GGGAGUUCUACAGUCCGACGAUCCUGGAUGUGAUGCUACACAUUGCAGUAAUGCCAGAGCAUUGCAAACUCUGUUAGACUGGUGUGCUGUCAAGGUGGGUGGGUUGAUAGAUGGAUAAAUAUUUACAAUUUCCUGUAAAAGUGCAACAGAGGAUUGAGCAUCA
B12: chr7:141441981:141441982:+_ENSG00000106028_ENST00000265304|hu_mus|hu_hu_hu_mus_False|1_8 (ssRNA)
RNA: GGGAGUUCUACAGUCCGACGAUCCUCAUGUCUUACAAACUGACGAAAUACCUGUAACACAGGUCUUCGAAACAUGGCUUCUGUUUUUCUUACAACCUAAUCUUUAGGCUUUUCCUAAAGGAAAGAAUAACCCGAGCAGCCCAGCAACAGAGGAUUGAGCAUCA
B13: chr11:46405157:46405158:+_ENSG00000110492_ENST00000395566|hu_hu|hu_hu_hu_mus_False|8_78 (ssRNA)
RNA: GGGAGUUCUACAGUCCGACGAUCCCCUCCCCACUUUGGGCACUUGGUGUGGGCGUGAAGGCAGGGCCGUGAUUGACAGAGCUGACAGGAAGACAAAAGGCACUGGUGGGUUAUAUCUUGGGCCUGUGAGAGGGAGGGGCUCCGCAACAGAGGAUUGAGCAUCA

Positions count from the first letter of the chain named. Over roughly 24,000 sequences, “enrichment r” has its median near 0.99; the highest 2% begin near 3.7. For the sample, the highest values were picked, then their nearest neighbours and some sequences at random.

For this experiment, the target named is T1, UNK ZnF1-3. Kind of experiment: nsRBNS (natural sequence RNA bind-n-seq); RBNS binding buffer (assumed for nsRBNS): 25 mM Tris pH 7.5, 150 mM KCl, 3 mM MgCl2, 0.01% Triton X-100, 500 ug/ml BSA, 20 U/ml SUPERase-In, 4 C; UNK is unkempt and MSI1 is Musashi-1; names of the RNAs are library labels; protein concentration not given here; high values mean tight binding.
B1 displayed a binding signal of 0.643 enrichment R.
In turn, B2 came in with a binding signal of 0.529 enrichment R.
The value for B3 was 1.56 enrichment R.
Turning to B4, the binding signal amounted to 0.52 enrichment R.
The value for B5 was 0.928 enrichment R.
Regarding B6, the binding signal turned out to be 1.05 enrichment R.
The value for B7 was 0.466 enrichment R.
Regarding B8, the binding signal is 7.52 enrichment R.
Molecule B9 returned a binding signal of 9.45 enrichment R.
The molecule B10 returned a binding signal of 7.4 enrichment R.
B11 had a binding signal of 1.19 enrichment R.
Under B12 stands 0.751 enrichment R.
Under B13 stands 2.15 enrichment R.

For the origin of these results see PMC12136788.
